From PubChem BioAssay AID1159580 (chemical genetic matrix, 2015)
In all, about 5,500 compounds went through this assay and about 2,000 (36%) were called active. About 18% were inconclusive and are not listed. This is one part of the list. A number with no mark means an inactive call. Cut-off read from the data, not from the text of the source: active = normalized growth mostly below about 0.91 (no sharp cut-off); inconclusive = no clear call, values can overlap the other calls; inactive = mostly above about 0.92.

Assay: chemical genetic growth profiling, strain panel (AID 1159580);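 note: tested at 20 µM; growth read once vehicle control cultures reached saturation at 30 °C; 1 = growth at the plate median or of vehicle wells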
Details: growth OD

## C[C@@H]1CC[C@H]2C(C)(C)C3CC12CC[C@@]3(C)O (some centres not stated)
S. cerevisiae deletion strains, locus YJR066W, strain TOR1, stronger effect = lower value
  normalized growth: 0.975
S. cerevisiae deletion strains, locus YKL009W, strain mrt4, stronger effect = lower value
  normalized growth: 0.893
S. cerevisiae deletion strains, locus YKL068W, stronger effect = lower value
  normalized growth: 1.01
S. cerevisiae deletion strains, locus YKL085W, strain MDH1 (second series), stronger effect = lower value
  normalized growth: 0.961
S. cerevisiae deletion strains, locus YKL085W, strain MDH1, stronger effect = lower value
  normalized growth: 0.961
S. cerevisiae deletion strains, locus YKL160W, strain elf1, stronger effect = lower value
  normalized growth: 0.813 (active)
S. cerevisiae deletion strains, locus YKL190W, strain CNB1, stronger effect = lower value
  normalized growth: 1.01
S. cerevisiae deletion strains, locus YKR001C, strain vps1, stronger effect = lower value
  normalized growth: 0.933
S. cerevisiae deletion strains, locus YKR026C, strain gcn3, stronger effect = lower value
  normalized growth: 0.994
S. cerevisiae deletion strains, locus YKR091W, strain srl3, stronger effect = lower value
  normalized growth: 0.934
S. cerevisiae deletion strains, locus YLL001W, strain dnm1, stronger effect = lower value
  normalized growth: 0.949
S. cerevisiae deletion strains, locus YLL026W, stronger effect = lower value
  normalized growth: 0.747 (active)
S. cerevisiae deletion strains, locus YLL041C, strain sdh2, stronger effect = lower value
  normalized growth: 0.926 (active)
S. cerevisiae deletion strains, locus YLR027C, strain aat2, stronger effect = lower value
  normalized growth: 0.781 (active)
S. cerevisiae deletion strains, locus YLR039C, strain RIC1, stronger effect = lower value
  normalized growth: 0.849
S. cerevisiae deletion strains, locus YLR058C, strain SHM2, stronger effect = lower value
  normalized growth: 1
S. cerevisiae deletion strains, locus YLR102C, strain apc9, stronger effect = lower value
  normalized growth: 0.989
S. cerevisiae deletion strains, locus YLR113W, strain HOG1, stronger effect = lower value
  normalized growth: 0.968
S. cerevisiae deletion strains, locus YLR221C, strain rsa3, stronger effect = lower value
  normalized growth: 0.745 (active)
S. cerevisiae deletion strains, locus YLR258W, strain gsy2, stronger effect = lower value
  normalized growth: 0.831 (active)
S. cerevisiae deletion strains, locus YLR262C, strain YPT6 (second series), stronger effect = lower value
  normalized growth: 0.549 (active)
S. cerevisiae deletion strains, locus YLR262C, strain YPT6, stronger effect = lower value
  normalized growth: 0.841
S. cerevisiae deletion strains, locus YLR268W, strain sec22, stronger effect = lower value
  normalized growth: 0.961
S. cerevisiae deletion strains, locus YLR320W, strain mms22, stronger effect = lower value
  normalized growth: 0.628 (active)
S. cerevisiae deletion strains, locus YLR330W, strain CHS5, stronger effect = lower value
  normalized growth: 0.876 (active)
S. cerevisiae deletion strains, locus YLR342W, strain FKS1 (second series), stronger effect = lower value
  normalized growth: 0.886
S. cerevisiae deletion strains, locus YLR342W, strain FKS1, stronger effect = lower value
  normalized growth: 0.861 (active)
S. cerevisiae deletion strains, locus YLR357W, strain rsc2, stronger effect = lower value
  normalized growth: 0.754 (active)
S. cerevisiae deletion strains, locus YLR370C, strain arc18, stronger effect = lower value
  normalized growth: 0.92
S. cerevisiae deletion strains, locus YLR371W, strain rom2, stronger effect = lower value
  normalized growth: 0.915
S. cerevisiae deletion strains, locus YLR384C, strain iki3, stronger effect = lower value
  normalized growth: 0.988
S. cerevisiae deletion strains, locus YLR418C, strain cdc73, stronger effect = lower value
  normalized growth: 0.824 (active)
S. cerevisiae deletion strains, locus YML016C, strain PPZ1, stronger effect = lower value
  normalized growth: 1.01
S. cerevisiae deletion strains, locus YML032C, strain rad52, stronger effect = lower value
  normalized growth: 0.917
S. cerevisiae deletion strains, locus YML120C, strain ndi1, stronger effect = lower value
  normalized growth: 0.786 (active)
S. cerevisiae deletion strains, locus YML124C, strain tub3, stronger effect = lower value
  normalized growth: 0.99
S. cerevisiae deletion strains, locus YMR058W, strain fet3, stronger effect = lower value
  normalized growth: 0.891 (active)
S. cerevisiae deletion strains, locus YMR078C, strain ctf18, stronger effect = lower value
  normalized growth: 0.998
S. cerevisiae deletion strains, locus YMR125W, strain sto1, stronger effect = lower value
  normalized growth: 0.83 (active)
S. cerevisiae deletion strains, locus YMR129W, stronger effect = lower value
  normalized growth: 1.01
S. cerevisiae deletion strains, locus YMR205C, strain PFK2, stronger effect = lower value
  normalized growth: 0.697 (active)
S. cerevisiae deletion strains, locus YMR223W, strain ubp8, stronger effect = lower value
  normalized growth: 0.952
S. cerevisiae deletion strains, locus YMR231W, strain pep5, stronger effect = lower value
  normalized growth: 0.878 (active)
S. cerevisiae deletion strains, locus YMR307W, strain GAS1, stronger effect = lower value
  normalized growth: 0.707
S. cerevisiae deletion strains, locus YNL067W, strain RPL9B, stronger effect = lower value
  normalized growth: 0.987
S. cerevisiae deletion strains, locus YNL071W, strain lat1, stronger effect = lower value
  normalized growth: 0.616 (active)
S. cerevisiae deletion strains, locus YNL183C, strain NPR1, stronger effect = lower value
  normalized growth: 0.976
S. cerevisiae deletion strains, locus YNL209W, strain ssb2, stronger effect = lower value
  normalized growth: 0.869 (active)
S. cerevisiae deletion strains, locus YNL233W, strain BNI4, stronger effect = lower value
  normalized growth: 0.83 (active)
S. cerevisiae deletion strains, locus YNL248C, strain rpa49, stronger effect = lower value
  normalized growth: 0.879 (active)
S. cerevisiae deletion strains, locus YNL250W, strain rad50, stronger effect = lower value
  normalized growth: 0.956
S. cerevisiae deletion strains, locus YNL271C, strain bni1, stronger effect = lower value
  normalized growth: 0.938
S. cerevisiae deletion strains, locus YNL298W, strain CLA4, stronger effect = lower value
  normalized growth: 0.884 (active)
S. cerevisiae deletion strains, locus YNL307C, strain MCK1, stronger effect = lower value
  normalized growth: 0.977
S. cerevisiae deletion strains, locus YNL322C, strain KRE1 (second series), stronger effect = lower value
  normalized growth: 0.971
S. cerevisiae deletion strains, locus YNR049C, strain mso1, stronger effect = lower value
  normalized growth: 1
S. cerevisiae deletion strains, locus YNR052C, strain pop2, stronger effect = lower value
  normalized growth: 0.865 (active)
S. cerevisiae deletion strains, locus YOL006C, strain TOP1, stronger effect = lower value
  normalized growth: 0.982
S. cerevisiae deletion strains, locus YOL012C, strain htz1
  normalized growth: 0.706
S. cerevisiae deletion strains, locus YOL147C, strain pex11, stronger effect = lower value
  normalized growth: 0.965
S. cerevisiae deletion strains, locus YOR001W, strain rrp6, stronger effect = lower value
  normalized growth: 0.81 (active)
S. cerevisiae deletion strains, locus YOR061W, strain CKA2, stronger effect = lower value
  normalized growth: 0.958
S. cerevisiae deletion strains, locus YOR069W, strain VPS5, stronger effect = lower value
  normalized growth: 0.998
S. cerevisiae deletion strains, locus YOR070C, strain gyp1, stronger effect = lower value
  normalized growth: 0.813 (active)
S. cerevisiae deletion strains, locus YOR080W, strain dia2, stronger effect = lower value
  normalized growth: 0.967
S. cerevisiae deletion strains, locus YOR083W, strain WHI5, stronger effect = lower value
  normalized growth: 0.743 (active)
S. cerevisiae deletion strains, locus YOR106W, strain vam3, stronger effect = lower value
  normalized growth: 0.713 (active)
S. cerevisiae deletion strains, locus YOR136W, strain idh2, stronger effect = lower value
  normalized growth: 0.959
S. cerevisiae deletion strains, locus YOR144C, strain elg1, stronger effect = lower value
  normalized growth: 0.972
S. cerevisiae deletion strains, locus YOR184W, strain ser1, stronger effect = lower value
  normalized growth: 0.9
S. cerevisiae deletion strains, locus YOR231W, strain MKK1, stronger effect = lower value
  normalized growth: 0.986
S. cerevisiae deletion strains, locus YOR265W, strain rbl2, stronger effect = lower value
  normalized growth: 0.916 (active)
S. cerevisiae deletion strains, locus YOR270C, strain vph1, stronger effect = lower value
  normalized growth: 0.618 (active)
S. cerevisiae deletion strains, locus YOR290C, strain snf2, stronger effect = lower value
  normalized growth: 0.784 (active)
S. cerevisiae deletion strains, locus YOR316C, strain cot1, stronger effect = lower value
  normalized growth: 0.987
S. cerevisiae deletion strains, locus YPL051W, strain arl3, stronger effect = lower value
  normalized growth: 0.707 (active)
S. cerevisiae deletion strains, locus YPL078C, strain atp4, stronger effect = lower value
  normalized growth: 0.837 (active)
S. cerevisiae deletion strains, locus YPL106C, strain sse1, stronger effect = lower value
  normalized growth: 0.654 (active)
S. cerevisiae deletion strains, locus YPL240C, strain hsp82, stronger effect = lower value
  normalized growth: 0.952
S. cerevisiae deletion strains, locus YPL241C, strain CIN2, stronger effect = lower value
  normalized growth: 1.02
S. cerevisiae deletion strains, locus YPL256C, strain CLN2, stronger effect = lower value
  normalized growth: 0.969
S. cerevisiae deletion strains, locus YPR119W, strain clb2, stronger effect = lower value
  normalized growth: 1
S. cerevisiae deletion strains, locus YPR141C, strain kar3, stronger effect = lower value
  normalized growth: 0.991
S. cerevisiae deletion strains, locus YPR163C, strain tif3, stronger effect = lower value
  normalized growth: 0.993
S. cerevisiae deletion strains, locus YPR167C, strain met16, stronger effect = lower value
  normalized growth: 0.981
S. cerevisiae deletion strains, strain wtn01, stronger effect = lower value
  normalized growth: 0.926
S. cerevisiae strains, strain wild type, stronger effect = lower value
  normalized growth: 0.965
